Pf growth 96h: P. falciparum growth inhibition at 96 hour, primary screen for plastid delayed-death inhibitors; P. falciparum luciferase reporter growth, 96 h; Potency, µM (titrated, usually from 28.7 µM), without a hit: at the highest dose activity change, negative = inhibition, hits mostly inhibitors; 6.9% of 320,000 active; AID 504834; further: potency means the concentration at half of the fitted maximal effect; on the % scale 0 is the no-effect control and ±100 the full control effect
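Cell-based qHTS: luciferase-tagged P. falciparum in erythrocytes (2% hematocrit, 0.05% parasitemia final) incubated with compounds for 96 hours, 37 C, 5% CO2; luciferase detection reagent then added and luminescence measured.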
AMA1-RON2 inh: disrupts binding of P. falciparum AMA1 to RON2 | Potency, µM (highest dose often 58.2 µM), inactives show top-dose activity change, negative = inhibition, most hits filed as inhibitors | AlphaScreen AMA1-biotinylated RON2 peptide binding | 0.2% of 360,000 active;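 further: potency means the concentration at half of the fitted maximal effect; 0% = vehicle wells and -100% = peptide control; nearly all actives have a fitted effect of over 45% in size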
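AMA1 (3D7) with his tag at 25 nM final met compounds first, then biotinylated RON2 peptide at 25 nM; detection used donor plus acceptor beads, 10 µg/mL apiece, read by AlphaScreen after 30 min at room temperature.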
Pf growth 48h: inhibits P. falciparum growth in the first generation, 48 h | 5.9% of 310,000 active | AID 504832 | Potency, µM (series often up to 28.7 µM), without a hit: at the top dose activity change, negative = inhibition, most hits filed as inhibitors | P. falciparum luciferase growth in erythrocytes, 48 h; further: potency means the concentration at half of the fitted maximal effect; on the % scale 0 is the no-effect control and ±100 the full control effect
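Erythrocytes infected with P. falciparum carrying an integrated firefly luciferase reporter (2% hematocrit, 0.1% parasitemia final) were exposed to compounds in RPMI 1640 with 0.5% Albumax at 37 C, 5% CO2. Growth inhibition was scored as reduced luminescence.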
SARS PLpro yeast: inhibitors of SARS-CoV papain-like protease in yeast | AID 485353 | S. cerevisiae expressing SARS-CoV PLpro, growth rescue | Potency, µM (top dose mostly 32.9 µM), inactives show at the top dose activity, positive = growth rescue, actives largely listed as activators | 0.19% of 330,000 active; calls by dose curve; further: potency means the concentration at half of the fitted maximal effect; 0% is about no effect; nearly all actives have a fitted effect of over 55% in size
CHX counter: counter-screen hit for Shiga toxin inhibitors, cycloheximide; cell reporter, cycloheximide protein synthesis inhibition counterscreen; max response, %; 12% of 300,000 active; in the data active means max response mostly above about 13%, no sharp cut-off; inactive means mostly below about 14%; further: read at 38.3 µM for the half of the compounds with a filed dose; 0% is about no effect
Shiga toxin inh: Shiga toxin inhibition. 9.2% of 290,000 active. AID 2315. Vero cells, Shiga toxin protein synthesis inhibition reporter. inhibition, % at 38.7 µM; in the data active means inhibition mostly above about 28%, no sharp cut-off; inactive means mostly below about 43%; further: 0% is about no effect
* = called active by the depositor; i = inactive; ? = inconclusive; / = no result shown; [ ] = another dose, or the depositor's remark. Compounds with a hit are over-represented: about 19% of the library has one in this group of screens. Unless noted, the call rests on the fitted dose curve; in most records, active means well fitted curve in the direction sought with a large enough effect; inconclusive means small, poorly fitted or top-dose-only effect, or another doubt; inactive means no such curve, though single readings can be large; an effect the other way counts as inactive or inconclusive.

SMILES	Pf growth 96h	AMA1-RON2 inh	Pf growth 48h	SARS PLpro yeast	CHX counter	Shiga toxin inh
COC(=O)C[C@@H]1C[C@@H]2c3cc(NS(=O)(=O)c4ccccc4)ccc3O[C@@H]2[C@@H](CO)O1	/	6.5%	/	/	/	/
CC(C)c1c(C(=O)N/N=C/c2ccc(OCc3ccccc3)cc2)nnn1-c1nonc1N	?	-0.5%	?	-7.7%	-1.8	20.9
O=C(CCNc1ccc(F)cc1)c1cc2ccccc2o1	-26.7%	?	2.2%	-7.1%	2.1	9.7
COc1ccc(-c2cnc(N)nc2-c2ccc(OC)cc2O)cc1	33.0%	-0.3%	7.2%	2.8%	-3.2	-10.7
COc1cccc(C(=O)Nc2nnc(-c3ccc(OC)cc3OC)s2)c1	15.6%	16.8%	11.8%	-2.2%	-7.3	-1.7
Cc1cc(=O)[nH]c(Nc2cccc(Cl)c2C)n1	13.4%	-7.4%	-10.2%[0.00184 µM]	0.6%	-2.7	-9.0
N#CCc1c(C#N)c(N)nc(N2CCN(c3ccc(F)cc3)CC2)c1C#N	/	7.9%	9.28µM*	-1.5%	0.7	-24.5
CCOC(=O)CC(=O)CSc1ncnc2c1cnn2-c1ccccc1	4.2%	-1.7%	3.9%	-23.3%	58.2*	81.5*
CCSc1nnc(NC(=O)CC(C)C)s1	37.4%	-3.3%	66.5%	1.1%	18.4*	27.9
CCCCCC(=O)NC(NC(=S)N1CCOCC1)C(Cl)(Cl)Cl (stereo not drawn)	-2.7%	-16.7%	8.28µM*	?	-3.2	-10.0
CCOc1ccc(Cl)cc1CSc1n[nH]c(C)n1	63.8%	0.3%	?	-5.5%	-1.0	1.0
O=C(CSc1ncnc2c1cnn2-c1ccccc1)NC1CCS(=O)(=O)C1 (stereo not drawn)	-13.8%	-2.2%	1.9%	5.7%	/	/
Cc1nc(SCC(=O)NC2CCCC2)c2c(C)c(C)sc2n1	-10.6%	-0.1%	?	-1.2%	-3.7	15.3
Cc1ccc(N2CC(O)(c3cccs3)[N+]3=C2CCCC3)cc1 (stereo not drawn)	5.22µM*	3.2%	?	0.6%	-1.1	-8.7
O=C(Cc1cccc2ccccc12)Nc1ccc(-c2cc3ccccc3oc2=O)cc1	?	-26.0%	11.7µM*	6.3%	-6.2	2.5
CCOC(=O)Cc1csc(NC(=O)Nc2ccc(C)cc2)n1	5.6%	4.3%	2.1%	-1.7%	26.6*	50.4*
CO[C@@]12[C@H](COC(N)=O)C3=C(C(=O)C(C)=C(N)C3=O)N1C[C@@H]1N[C@@H]12	5.22µM*	-5.4%	13.1µM*	/	/	/
COC(=O)C1=C(O)/C(=C/c2cccc(OC)c2O)N=C1C	38.2%	-5.6%	72.0%	-1.0%	29.2*	46.9*
Cn1cc(/C=C/C(=O)N2CCCC(C(=O)c3cccc(C(F)(F)F)c3)C2)cn1 (stereo not drawn)	4.15µM*	1.8%	4.6%	0.0%	-1.8	2.4
COc1ccccc1CNC(=O)c1cc2c(s1)CS(=O)(=O)C2	i	0.6%	-2.9%	/	1.9	-14.2
CCc1cccc(CN2CCC(CNC(=O)Nc3ccc(Cl)cc3)CC2)c1	?	3.6%	4.65µM*	0.5%	-0.5	-11.3
Fc1ccc(Cn2ccc(-c3cnc(-c4ccccc4)s3)n2)cc1	15.4%	129.0%	/	2.6%	39.3*	67.2
Cc1ccc2c(c1)C1C=CCC1C(C(=O)O)N2 (stereo not drawn)	2.62µM*	/	?	-13.1%	-4.8	-13.7
CC1CN(c2ccc([N+](=O)[O-])cc2Cl)CCN1S(C)(=O)=O (stereo not drawn)	61.2%	-7.8%	3.29µM*	-0.6%	-3.3	-2.1
NC(=O)c1ccccc1OCCOCCOCCOc1ccccc1C(N)=O	/	26.6%	5.3%	0.2%	-2.8	-13.9
COc1ccc(-c2csc(N3CCC(C(N)=O)CC3)n2)cc1	?	/	?	2.9%	/	/
CCOc1ccc(NC(=O)CCC(=O)NNC(=O)COc2ccccc2C)cc1	16.7%	45.4%	40.0%	0.8%	14.1	41.7

Bioassay records (PubChem BioAssay)
